Laboratory results: PMC7862700, “An all-to-all approach to the identification of sequence-specific readers for epigenetic DNA modifications on cytosine”

Key:
Test in all cases: DAPPL (digital affinity profiling via proximity ligation, sequencing); 10 mM Tris-HCl pH 7.5, 50 mM NaCl, 1 mM DTT, 4% glycerol, room temperature, 30 min; GST-TFs on glutathione beads, 16-mer random dsDNA library, 0.1% formaldehyde crosslink after washing; high values mean tight binding
[1] = target: T1, FEV (Homo sapiens, UniProt Q99581 1-238); details: protein: recombinant; tags: N-terminal GST; dsDNA, one strand shown
T1 sequence: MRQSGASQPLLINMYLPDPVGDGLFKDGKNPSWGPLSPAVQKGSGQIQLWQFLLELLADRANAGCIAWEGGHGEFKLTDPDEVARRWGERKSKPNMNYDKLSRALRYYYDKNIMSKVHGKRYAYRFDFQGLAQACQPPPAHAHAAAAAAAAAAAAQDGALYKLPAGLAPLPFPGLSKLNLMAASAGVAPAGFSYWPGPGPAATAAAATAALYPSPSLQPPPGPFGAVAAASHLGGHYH
Summary of the method: (§1)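 Pools of DNA-barcoded human transcription factors, expressed in yeast as GST fusions on glutathione beads and combined with a tag-only sample, were incubated with 200 nmole of a 16-mer random double-stranded DNA library. Incubation took 30 min at room temperature in Tris/NaCl/DTT/glycerol buffer and was followed by washing, 0.1% formaldehyde crosslinking, proximity ligation (BsaI/T4 ligase, 1 h, 37 °C), PCR amplification and sequencing on an Illumina NextSeq500. Binding signal is the ratio of a hexamer's read frequency for a factor to its frequency for the tag-only sample.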

[2] = target: ETV5 (Homo sapiens, UniProt P41161 1-510); details: protein: recombinant; tags: N-terminal GST; dsDNA, one strand shown
Summary of the method: as §1

[3] = target: HSF1 (Homo sapiens, UniProt Q00613 1-529); details: protein: recombinant; tags: N-terminal GST; chain copies: 3; dsDNA, one strand shown
Summary of the method: as §1

[4] = target: T2, SPIC (Homo sapiens, UniProt Q8N5J4 1-248); details: protein: recombinant; tags: N-terminal GST; dsDNA, one strand shown
T2 sequence: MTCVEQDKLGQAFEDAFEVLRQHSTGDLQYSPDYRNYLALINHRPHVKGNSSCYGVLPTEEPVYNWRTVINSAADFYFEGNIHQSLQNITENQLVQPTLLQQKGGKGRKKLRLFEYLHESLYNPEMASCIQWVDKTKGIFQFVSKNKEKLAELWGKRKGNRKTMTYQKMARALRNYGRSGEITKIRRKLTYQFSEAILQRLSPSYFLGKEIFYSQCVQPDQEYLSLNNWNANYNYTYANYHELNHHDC
Summary of the method: as §1

[5] = target: ELF4 (Homo sapiens, UniProt Q99607 1-663); details: protein: recombinant; tags: N-terminal GST; dsDNA, one strand shown
Summary of the method: as §1

[6] = target: T3, ELK4 (Homo sapiens, UniProt P28324-2 1-405); details: protein: recombinant; tags: N-terminal GST; dsDNA, one strand shown
T3 sequence: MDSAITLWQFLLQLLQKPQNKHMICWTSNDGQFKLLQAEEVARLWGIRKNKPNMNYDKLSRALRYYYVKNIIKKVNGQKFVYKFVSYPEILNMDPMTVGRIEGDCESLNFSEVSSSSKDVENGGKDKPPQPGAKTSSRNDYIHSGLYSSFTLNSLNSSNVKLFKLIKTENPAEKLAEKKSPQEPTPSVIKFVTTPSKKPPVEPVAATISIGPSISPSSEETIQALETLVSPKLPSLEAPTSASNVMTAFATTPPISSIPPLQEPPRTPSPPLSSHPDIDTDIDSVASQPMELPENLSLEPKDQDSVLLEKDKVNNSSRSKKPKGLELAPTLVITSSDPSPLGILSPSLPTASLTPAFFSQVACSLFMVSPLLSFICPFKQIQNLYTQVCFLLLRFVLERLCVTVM
Summary of the method: as §1

[7] = target: T4, ETV2 (Homo sapiens, UniProt O00321 1-342); details: protein: recombinant; tags: N-terminal GST; dsDNA, one strand shown
T4 sequence: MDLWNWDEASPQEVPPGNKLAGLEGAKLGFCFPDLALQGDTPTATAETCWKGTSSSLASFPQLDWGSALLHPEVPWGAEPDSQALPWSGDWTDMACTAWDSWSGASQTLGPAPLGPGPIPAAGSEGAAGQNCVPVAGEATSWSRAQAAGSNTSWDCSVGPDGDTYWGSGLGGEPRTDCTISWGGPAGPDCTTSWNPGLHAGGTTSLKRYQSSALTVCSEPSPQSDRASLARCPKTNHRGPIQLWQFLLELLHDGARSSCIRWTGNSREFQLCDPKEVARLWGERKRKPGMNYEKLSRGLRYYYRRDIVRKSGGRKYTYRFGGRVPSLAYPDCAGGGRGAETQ
Summary of the method: as §1

[8] = target: T5, ELF3 (Homo sapiens, UniProt P78545 1-371); details: protein: recombinant; tags: N-terminal GST; dsDNA, one strand shown
T5 sequence: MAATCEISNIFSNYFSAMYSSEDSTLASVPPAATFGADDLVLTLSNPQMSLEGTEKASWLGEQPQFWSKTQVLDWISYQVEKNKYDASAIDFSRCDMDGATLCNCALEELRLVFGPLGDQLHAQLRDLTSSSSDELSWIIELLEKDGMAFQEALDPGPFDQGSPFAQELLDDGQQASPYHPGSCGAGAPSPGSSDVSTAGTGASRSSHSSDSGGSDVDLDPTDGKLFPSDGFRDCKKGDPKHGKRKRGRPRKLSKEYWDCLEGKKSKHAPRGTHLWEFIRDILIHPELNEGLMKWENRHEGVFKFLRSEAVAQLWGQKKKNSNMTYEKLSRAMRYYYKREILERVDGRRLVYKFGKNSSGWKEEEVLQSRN
Summary of the method: as §1

[9] = target: CRX (Homo sapiens, UniProt O43186 1-299); details: protein: recombinant; tags: N-terminal GST; dsDNA, one strand shown
Summary of the method: as §1

[10] = target: ETV1 (Homo sapiens, UniProt P50549 1-477); details: protein: recombinant; tags: N-terminal GST; dsDNA, one strand shown
Summary of the method: as §1

ELF4, sequence (Q99607 whole entry): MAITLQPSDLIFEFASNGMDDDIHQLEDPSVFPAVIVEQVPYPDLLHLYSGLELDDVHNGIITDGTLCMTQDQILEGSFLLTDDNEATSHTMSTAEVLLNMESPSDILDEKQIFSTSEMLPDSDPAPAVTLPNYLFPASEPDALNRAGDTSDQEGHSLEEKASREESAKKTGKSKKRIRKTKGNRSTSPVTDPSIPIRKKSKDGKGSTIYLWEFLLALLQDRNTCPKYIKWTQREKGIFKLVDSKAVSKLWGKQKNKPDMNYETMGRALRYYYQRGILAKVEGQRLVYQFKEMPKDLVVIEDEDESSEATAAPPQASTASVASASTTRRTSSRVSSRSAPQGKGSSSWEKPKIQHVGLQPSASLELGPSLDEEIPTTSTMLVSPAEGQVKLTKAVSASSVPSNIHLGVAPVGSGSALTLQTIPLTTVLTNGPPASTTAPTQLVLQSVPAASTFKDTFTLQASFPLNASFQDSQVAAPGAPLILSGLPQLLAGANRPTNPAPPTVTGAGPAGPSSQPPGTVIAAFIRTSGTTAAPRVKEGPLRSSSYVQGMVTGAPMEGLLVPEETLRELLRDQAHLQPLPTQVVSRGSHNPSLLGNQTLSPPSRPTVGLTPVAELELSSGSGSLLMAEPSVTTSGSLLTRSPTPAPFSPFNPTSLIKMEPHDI
HSF1, sequence (Q00613 whole entry): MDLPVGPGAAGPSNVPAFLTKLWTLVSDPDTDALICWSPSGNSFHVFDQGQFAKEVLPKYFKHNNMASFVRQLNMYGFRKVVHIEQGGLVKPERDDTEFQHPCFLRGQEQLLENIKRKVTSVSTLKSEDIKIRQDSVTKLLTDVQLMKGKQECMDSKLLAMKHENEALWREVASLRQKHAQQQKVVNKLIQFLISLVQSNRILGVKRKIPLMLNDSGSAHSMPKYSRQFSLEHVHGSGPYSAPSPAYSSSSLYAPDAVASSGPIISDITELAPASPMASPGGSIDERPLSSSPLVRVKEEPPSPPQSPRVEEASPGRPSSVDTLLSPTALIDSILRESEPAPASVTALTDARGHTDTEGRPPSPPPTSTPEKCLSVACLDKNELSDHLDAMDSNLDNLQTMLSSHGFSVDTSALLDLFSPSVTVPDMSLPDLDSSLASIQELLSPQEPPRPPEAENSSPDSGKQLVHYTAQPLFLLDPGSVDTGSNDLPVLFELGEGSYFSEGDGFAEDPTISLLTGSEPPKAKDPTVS
ETV1, sequence (P50549 whole entry): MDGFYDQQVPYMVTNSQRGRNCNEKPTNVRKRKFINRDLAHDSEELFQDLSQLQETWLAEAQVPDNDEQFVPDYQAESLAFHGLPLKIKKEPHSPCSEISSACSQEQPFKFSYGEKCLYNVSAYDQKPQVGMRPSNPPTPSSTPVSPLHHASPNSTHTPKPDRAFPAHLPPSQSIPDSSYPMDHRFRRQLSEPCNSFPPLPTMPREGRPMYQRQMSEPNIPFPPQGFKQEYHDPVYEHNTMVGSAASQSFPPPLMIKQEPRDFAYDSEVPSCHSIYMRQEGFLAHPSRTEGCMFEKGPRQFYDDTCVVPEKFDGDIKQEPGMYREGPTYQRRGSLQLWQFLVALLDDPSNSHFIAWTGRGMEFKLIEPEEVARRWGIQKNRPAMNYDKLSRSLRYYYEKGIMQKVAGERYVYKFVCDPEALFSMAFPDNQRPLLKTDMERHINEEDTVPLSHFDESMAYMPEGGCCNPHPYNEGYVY
CRX, sequence (O43186 whole entry): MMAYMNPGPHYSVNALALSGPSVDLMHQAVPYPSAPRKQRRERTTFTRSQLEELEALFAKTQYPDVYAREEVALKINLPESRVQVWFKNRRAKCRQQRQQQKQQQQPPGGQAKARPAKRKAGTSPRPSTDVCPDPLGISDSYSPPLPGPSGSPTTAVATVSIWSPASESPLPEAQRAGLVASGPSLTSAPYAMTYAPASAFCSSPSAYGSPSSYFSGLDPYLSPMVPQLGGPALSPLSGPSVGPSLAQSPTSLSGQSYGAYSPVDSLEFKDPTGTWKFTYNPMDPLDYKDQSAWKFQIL
ETV5, sequence (P41161 whole entry): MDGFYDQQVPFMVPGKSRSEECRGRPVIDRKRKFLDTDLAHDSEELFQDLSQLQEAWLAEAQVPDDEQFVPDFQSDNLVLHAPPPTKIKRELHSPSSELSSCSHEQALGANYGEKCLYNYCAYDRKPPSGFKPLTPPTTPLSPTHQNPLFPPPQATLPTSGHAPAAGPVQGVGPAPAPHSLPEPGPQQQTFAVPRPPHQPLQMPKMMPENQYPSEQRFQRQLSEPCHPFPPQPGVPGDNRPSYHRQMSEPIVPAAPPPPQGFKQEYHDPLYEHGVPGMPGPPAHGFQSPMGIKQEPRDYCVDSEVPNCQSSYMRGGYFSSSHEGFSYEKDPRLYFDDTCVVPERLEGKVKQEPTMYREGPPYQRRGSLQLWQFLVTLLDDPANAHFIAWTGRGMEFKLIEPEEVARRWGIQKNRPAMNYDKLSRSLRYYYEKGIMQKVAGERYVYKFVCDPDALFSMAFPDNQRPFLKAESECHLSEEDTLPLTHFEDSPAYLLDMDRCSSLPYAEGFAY

ATTCTT was tested, and the binding signal [1] was 1.4 fold enrichment (6-mer frequency, TF over GST control), the binding signal [2] was 1.4 fold enrichment (6-mer frequency, TF over GST control) and the binding signal [3] was 1.99 fold enrichment (6-mer frequency, TF over GST control). For the same sequence, the binding signal [4] was 1.56 fold enrichment (6-mer frequency, TF over GST control), the binding signal [5] was 1.47 fold enrichment (6-mer frequency, TF over GST control) and the binding signal [6] was 1.51 fold enrichment (6-mer frequency, TF over GST control). The binding signal [7] was 1.37 fold enrichment (6-mer frequency, TF over GST control), the binding signal [8] was 1.45 fold enrichment (6-mer frequency, TF over GST control) and the binding signal [9] was 1.77 fold enrichment (6-mer frequency, TF over GST control). For the same sequence, the binding signal [10] was 1.56 fold enrichment (6-mer frequency, TF over GST control).

For GCCGAT, the binding signal [1] was 1.11 fold enrichment (6-mer frequency, TF over GST control), the binding signal [2] was 1.11 fold enrichment (6-mer frequency, TF over GST control) and the binding signal [3] was 1.13 fold enrichment (6-mer frequency, TF over GST control). The binding signal [4] was 1.03 fold enrichment (6-mer frequency, TF over GST control), the binding signal [5] was 1.16 fold enrichment (6-mer frequency, TF over GST control) and the binding signal [6] was 1.13 fold enrichment (6-mer frequency, TF over GST control). The binding signal [7] was 1.13 fold enrichment (6-mer frequency, TF over GST control), the binding signal [8] was 1.02 fold enrichment (6-mer frequency, TF over GST control) and the binding signal [9] was 1.46 fold enrichment (6-mer frequency, TF over GST control). The binding signal [10] was 1.07 fold enrichment (6-mer frequency, TF over GST control).

With TGTTAC the binding signal [1] was 1.4 fold enrichment (6-mer frequency, TF over GST control), the binding signal [2] was 1.47 fold enrichment (6-mer frequency, TF over GST control) and the binding signal [3] was 1.12 fold enrichment (6-mer frequency, TF over GST control). The binding signal [4] was 1.42 fold enrichment (6-mer frequency, TF over GST control), the binding signal [5] was 1.47 fold enrichment (6-mer frequency, TF over GST control) and the binding signal [6] was 1.51 fold enrichment (6-mer frequency, TF over GST control). The binding signal [7] was 1.58 fold enrichment (6-mer frequency, TF over GST control), the binding signal [8] was 1.39 fold enrichment (6-mer frequency, TF over GST control) and the binding signal [9] was 1.19 fold enrichment (6-mer frequency, TF over GST control). The binding signal [10] was 1.4 fold enrichment (6-mer frequency, TF over GST control).

In the case of TCGTTC, the binding signal [1] is reported as 1.23 fold enrichment (6-mer frequency, TF over GST control), the binding signal [2] is reported as 1.29 fold enrichment (6-mer frequency, TF over GST control) and the binding signal [3] is reported as 1.39 fold enrichment (6-mer frequency, TF over GST control). The binding signal [4] was 1.23 fold enrichment (6-mer frequency, TF over GST control), the binding signal [5] was 1.31 fold enrichment (6-mer frequency, TF over GST control) and the binding signal [6] was 1.39 fold enrichment (6-mer frequency, TF over GST control). For the same sequence, the binding signal [7] was 1.37 fold enrichment (6-mer frequency, TF over GST control), the binding signal [8] was 1.15 fold enrichment (6-mer frequency, TF over GST control) and the binding signal [9] was 1.04 fold enrichment (6-mer frequency, TF over GST control). The binding signal [10] was 1.2 fold enrichment (6-mer frequency, TF over GST control).

TAAACC was tested, and the binding signal [1] was 1.29 fold enrichment (6-mer frequency, TF over GST control), the binding signal [2] was 1.23 fold enrichment (6-mer frequency, TF over GST control) and the binding signal [3] was 1.46 fold enrichment (6-mer frequency, TF over GST control). For the same sequence, the binding signal [4] was 1.13 fold enrichment (6-mer frequency, TF over GST control), the binding signal [5] was 1.19 fold enrichment (6-mer frequency, TF over GST control) and the binding signal [6] was 1.32 fold enrichment (6-mer frequency, TF over GST control). The binding signal [7] was 1.27 fold enrichment (6-mer frequency, TF over GST control), the binding signal [8] was 1.35 fold enrichment (6-mer frequency, TF over GST control) and the binding signal [9] was 2.11 fold enrichment (6-mer frequency, TF over GST control). For the same sequence, the binding signal [10] was 1.23 fold enrichment (6-mer frequency, TF over GST control).

TATAGC was tested, and the binding signal [1] was 1.19 fold enrichment (6-mer frequency, TF over GST control), the binding signal [2] was 1.37 fold enrichment (6-mer frequency, TF over GST control) and the binding signal [3] was 1.17 fold enrichment (6-mer frequency, TF over GST control). The binding signal [4] was 1.31 fold enrichment (6-mer frequency, TF over GST control), the binding signal [5] was 1.15 fold enrichment (6-mer frequency, TF over GST control) and the binding signal [6] was 1.29 fold enrichment (6-mer frequency, TF over GST control). For the same sequence, the binding signal [7] was 1.13 fold enrichment (6-mer frequency, TF over GST control), the binding signal [8] was 1.27 fold enrichment (6-mer frequency, TF over GST control) and the binding signal [9] was 1.44 fold enrichment (6-mer frequency, TF over GST control). For the same sequence, the binding signal [10] was 1.13 fold enrichment (6-mer frequency, TF over GST control).

In the case of AAAATT, the binding signal [1] is reported as 1.29 fold enrichment (6-mer frequency, TF over GST control), the binding signal [2] is reported as 1.4 fold enrichment (6-mer frequency, TF over GST control) and the binding signal [3] is reported as 1.73 fold enrichment (6-mer frequency, TF over GST control). For the same sequence, the binding signal [4] was 1.2 fold enrichment (6-mer frequency, TF over GST control), the binding signal [5] was 1.41 fold enrichment (6-mer frequency, TF over GST control) and the binding signal [6] was 1.34 fold enrichment (6-mer frequency, TF over GST control). The binding signal [7] was 1.54 fold enrichment (6-mer frequency, TF over GST control), the binding signal [8] was 1.43 fold enrichment (6-mer frequency, TF over GST control) and the binding signal [9] was 1.46 fold enrichment (6-mer frequency, TF over GST control). The binding signal [10] was 1.36 fold enrichment (6-mer frequency, TF over GST control).
